Assay outcomes: PubChem BioAssay, National Center for Advancing Translational Sciences (NCATS)
LDHA inh – inhibitors of human lactate dehydrogenase A | purified LDHA, NADH/diaphorase-resazurin fluorescence; hits give low values | 480,000 tested, 0.15% active | activity change, % (values are at about 110 or 230 µM) | P00338; in the data active = activity change below about -30%; inconclusive = mostly about -25% to -30%;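 note: plate controls were DMSO wells for no effect and wells without enzyme for full effect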
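LDH5 2 nM; NADH 0.06 mM, pyruvate 0.2 mM; 200 mM Tris pH 7.4, EDTA, Tween-20; 5 min RT. Detection: diaphorase 0.133 mg/mL + resazurin 37 µM, fluorescence ex540/em590 at 0 and 20 min; normalized to enzyme-free and DMSO wells.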
FUS suppressor – rescues growth of FUS-expressing yeast. S. cerevisiae FUS-expressing, growth rescue, OD600, 24 h. 390,000 tested, 0.24% active. Potency, µM (doses to about 76.6 µM), usual class: activators. AID 1347120;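 note: potency is the fitted concentration of half-maximal effect; plate controls were DMSO vehicle for no effect and reference control for full effect; nearly all actives have a fitted effect of over 55% in size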
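FUS-expressing yeast, raffinose-pregrown, induced in 2% galactose minimal medium at OD 0.005; compounds in a dilution series, 24hr at 30C. Growth restoration read as absorbance at 600 nm. CP55940 positive control, DMSO negative.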
PTHR1 ag – activates the human parathyroid hormone receptor PTHR1 | HEK293 GP2 PTHR1 cells, GloSensor cAMP luminescence, 1 h | Potency, µM (top dose mostly 115 µM), for inactives: top-dose activation, actives largely listed as activators | Q03431 | 410,000 tested, 0.075% active; note: potency is the fitted concentration of half-maximal effect; nearly all actives have a fitted effect of over 55% in size
Target sequence (Q03431 whole entry, looked up): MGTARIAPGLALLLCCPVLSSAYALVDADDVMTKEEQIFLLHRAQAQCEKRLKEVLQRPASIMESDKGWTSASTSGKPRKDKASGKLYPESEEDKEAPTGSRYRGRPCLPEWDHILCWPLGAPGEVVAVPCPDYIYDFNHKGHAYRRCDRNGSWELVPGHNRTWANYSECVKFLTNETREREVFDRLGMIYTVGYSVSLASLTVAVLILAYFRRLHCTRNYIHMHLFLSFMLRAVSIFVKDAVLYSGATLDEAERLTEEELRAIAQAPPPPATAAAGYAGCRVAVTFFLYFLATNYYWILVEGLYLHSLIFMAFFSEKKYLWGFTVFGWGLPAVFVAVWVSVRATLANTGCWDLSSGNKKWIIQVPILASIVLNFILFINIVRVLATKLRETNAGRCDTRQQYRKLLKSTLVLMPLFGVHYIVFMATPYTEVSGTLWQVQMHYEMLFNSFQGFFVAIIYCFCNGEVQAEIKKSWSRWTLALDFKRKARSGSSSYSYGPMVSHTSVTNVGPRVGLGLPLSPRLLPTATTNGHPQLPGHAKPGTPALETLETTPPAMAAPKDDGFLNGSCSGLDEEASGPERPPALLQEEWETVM
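HEK-293-derived GP2 cells expressing PTHR1 and a GloSensor cAMP reporter, 3,000/well, plated overnight, given luciferin plus IBMX (each 0.5 mM as added) for 1 h at 37 °C, then compound for 1 h at 37 °C. Luminescence was read after 15 min at room temperature.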
aSyn yeast inh – rescues yeast growth from alpha-synuclein toxicity | Yeast expressing alpha-synuclein, growth rescue, BacTiter-Glo, 24 h | Potency, µM (doses to about 46.1 µM), for inactives: at the highest dose growth rescue (activation), most hits filed as activators | 370,000 tested, 0.14% active; note: potency is the fitted concentration of half-maximal effect; % of control where 0% means no effect; nearly all actives have a fitted effect of over 65% in size
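Rescue of yeast growth: cells expressing toxic alpha-synuclein, induced in galactose at OD600 0.02, incubated with compound 24 h at 30 C. ATP luminescence quantified growth; inhibitors of toxicity appear as activators.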
TDP43 rescue – TDP-43 toxicity inhibition in yeast. 410,000 tested, 1.8% active. TDP-43 expressing yeast growth rescue, BacTiter-Glo, 24 h. Potency, µM (titrated, usually from 46.1 µM), inactives show at the highest dose growth rescue (activation), hits mostly activators; note: potency is the fitted concentration of half-maximal effect; % of control where 0% means no effect; nearly all actives have a fitted effect of over 50% in size
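Galactose-induced TDP-43 yeast, OD600=0.02, compound pinned; 24 hr, 30 deg C; BacTiter-Glo luminescence for growth. Inhibitors of TDP-43 toxicity read as activators.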
Abeta yeast res – compounds reversing amyloid beta toxicity in yeast; yeast expressing A-beta42, growth rescue, OD600, 48 h; response scale: 0% DMSO, 100% iron-clioquinol control; Potency, µM (doses to about 46.1 µM), actives largely listed as activators; 410,000 tested, 0.063% active; AID 1347071; note: potency is the fitted concentration of half-maximal effect; nearly all actives have a fitted effect of over 55% in size
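Yeast A-beta toxicity model in growth medium with pinned compounds, 48 h at 30 C; growth read as absorbance at 600 nm. Normalized to FeCl3/clioquinol equimolar mix (positive) and DMSO (negative).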
* marks the source's active call; other numbers are inactive results; i = inactive; ? = inconclusive; . = no result shown; [ ] = remark or other dose. Rows were chosen to be rich in hits. Some 1.9% of all compounds tested hit in one or more screens of this group. Unless noted, calls come from the whole dose curve; as a rule, active = well fitted curve in the direction sought with a large enough effect; inconclusive = small, poorly fitted or top-dose-only effect, or another doubt; inactive = no such curve, though single readings can be large; an effect the other way counts as inactive or inconclusive.

SMILES	LDHA inh	FUS suppressor	PTHR1 ag	aSyn yeast inh	TDP43 rescue	Abeta yeast res
CN(C)c1ccc(-c2ccnc3c2CC(C)(C(=O)Nc2cccc(OC(F)(F)F)c2)O3)cc1 (stereo not given)	-5.9	i	?	3.9%	0.0%	i
Cc1ccc(CSc2nnc(-c3cccnc3)o2)cc1	-7.3	i	i	3.4%	12.6µM*	i
Clc1ccc(Cl)c2sc(N3CCOCC3)nc12	-1.4	i	-8.1%[57.5 µM]	2.7%	27.9%	i
CC(=O)N(C)c1ccc(C=C2C=Cc3ccccc32)cc1	22.0	.	-29.5%	4.9%	14.1µM*	i
CCC(=O)Nc1ccc2c(c1)nc(CCNC(=O)c1ccc(C)c(F)c1)n2C	-6.6	.	.	.	.	.
COc1ccc(Cc2nc3c4c(ncn3n2)Oc2cc(O)ccc2C4c2ccccc2)cc1OC (stereo not given)	0.9	.	.	.	.	.
CCOc1ccccc1N1CCN(C(=O)c2ccc(-c3ccc(OC(C)=O)cc3)cc2)CC1	-0.2	?	-16.4%	1.0%	20µM*	i
O=C1SC(SCc2ccccc2)=N/C1=C\c1ccco1	6.7	i	0.316µM*	11.8%	-16.9%	i
CC1CCN(S(=O)(=O)c2ccc(NC(=O)C3=COCCO3)cc2)CC1	4.2	.	.	.	.	.
COc1ccc(C)cc1NC(=O)c1ccc2c(c1)OCO2	-1.5	i	i	10.4%	12.6µM*	i
COc1cccc(C(=O)N2c3ccccc3Sc3ccccc32)c1	-1.8	i	-14.3%	24.3%	22.4µM*	i
CCOc1ccc(NC(=O)C2CCCN(c3cnccn3)C2)cc1 (stereo not given)	-9.4	i	i	-2.8%	2.1%	i
CC(=O)c1cccc(-c2ccnc3c2CC(C(=O)Nc2ccc(F)c(Cl)c2)O3)c1 (stereo not given)	0.0	?	-36.7%	?	?	i
CCCCCCC1CCC(C(=O)NC(C(=O)O)C(C)C)CC1 (stereo not given)	-9.5	i	-6.1%	.	20µM*	i
COc1ccc(-c2cnc(C)o2)cc1S(=O)(=O)Nc1ccc(OC(F)(F)F)cc1	-5.1	i	i	.	22.4µM*	i
Cc1ccc(CNC(=O)c2ccc3oc(=O)n(Cc4ccccc4)c3c2)cc1	-8.4	i	-0.7%	.	19.6%	i
COc1cc(-c2cc(-c3ccc(O)cc3)nc(N)c2C#N)ccc1O	-10.3	i	-23.7%	1.0%	-1.6%[9.22 µM]	i
CCOC(=O)C1=C(COC(=O)c2sccc2C)NC(=O)NC1C (stereo not given)	-10.4	i	-32.8%	0.5%	2.9%	i
CSc1nc2ccccc2n1Cc1cccc([N+](=O)[O-])c1	-2.7	i	-1.2%	5.8%	1.1%	i
O=[N+]([O-])c1ccc(Oc2ccc(F)cc2)c2ccncc12	1.4	i	-6.3%	9.0%	?	i
CCOc1ccccc1Oc1coc2cc(OC(=O)c3ccccc3F)ccc2c1=O	0.5	.	.	.	.	.
CC1CCCCN1S(=O)(=O)c1ccc(C(=O)Nc2ccc(Cl)c3ncsc23)cc1 (stereo not given)	-6.2	.	.	.	.	.
FC(F)(F)c1ccc(/C=N/Nc2ccc(Cl)cc2)cc1	-1.3	.	.	.	.	.
CC[C@@H]1Cc2[nH][nH]c(=O)c2[C@@H](c2ccc(Cl)cc2)O1	0.7	i	-13.1%	2.4%	15.8µM*	i
C=Cc1ccc(Cn2c(C)c(C(=O)NCc3ccc4c(c3)OCO4)sc2=O)cc1	1.9	i	i	8.2%	22.4µM*	?
SMILES	LDHA inh	FUS suppressor	PTHR1 ag	aSyn yeast inh	TDP43 rescue	Abeta yeast res
Cn1nnnc1N=N/C(=N/Nc1ccccc1)c1ccccc1	1.4	i	0.0%	3.16µM*	?	?
COc1cc(C(=O)/C=C/c2ccc(F)cc2)ccc1S(C)(=O)=O	5.8	.	.	.	.	.
CC(C)(C)OC(=O)NCCCC[C@H](NC(=O)c1nc[nH]c1C(=O)N[C@@H](CCCCNC(=O)OC(C)(C)C)C(=O)OC(C)(C)C)C(=O)OC(C)(C)C	0.1	?	i	2.9%	20.3%	i
CCCC[C@@H]1Cc2[nH][nH]c(=O)c2[C@H](c2cccc3ccccc23)O1	0.7	i	25.1%	-1.4%	11.2µM*	i
COc1ccc2c(c1)OC[C@H]1[C@H]2N2C(=O)c3cc(OC)ccc3NC(=O)[C@@]2(C)[C@H]1c1ccccc1	-5.9	i	-16.5%	19.7%	5.01µM*	i
CCOc1ccccc1-c1nc(-c2ccc(C)nc2OC)no1	-4.7	?	-37.8%	8.8%	20µM*	i
Cc1cccc(Nc2nc(N)c([N+](=O)[O-])c(NCc3ccco3)n2)c1	-5.1	?	-30.0%	3.0%	14.1µM*	i
COc1ccc(NC(=O)C2(C)CCN2C(=O)c2ccccc2CCc2ccccc2)cc1OC (stereo not given)	3.3	?	-29.0%	11.8%	17.8µM*	i
COCCNC(=O)c1cc2c3ccccc3n(C)c2s1	11.5	i	i	0.9%	12.1%	i
COC(=O)c1sccc1NC(=O)Nc1ccccc1C	-4.2	i	-12.5%	-7.1%	11.2µM*	i
Cc1cc(C)c(C(N)=O)c(SCC(=O)c2cc(C)c(C)cc2C)n1	-12.7	.	i	0.3%	9.6%	i
COc1ccc2c(c1)cc(C(=O)NCc1ccc(C)cc1)n2C	10.0	.	.	.	.	.
CSc1c[n+]2c(n1C)CCC2	-34.2*	i	i	-0.6%	-12.8%	i
O=C(Nc1cccc(C(F)(F)F)c1)C1Cc2c(-c3cccc(F)c3)ccnc2O1 (stereo not given)	0.4	?	-23.2%	?	25.1µM*	i
Cc1ccc(Sc2ccc(CN3CCCC3)cc2[N+](=O)[O-])cc1	-14.8	i	28.6%	7.0%	0.0%	i
COc1cc(/C=C/C(=O)c2cc3ccccc3o2)c2c(c1)CC(C)O2 (stereo not given)	8.2	.	.	.	.	.
Cc1ccc(NC(=O)COC(=O)c2cccc(O)c2)c(Br)c1	1.6	.	.	.	.	.
COc1ccc2c(C)cc(SCn3nnc4ccccc4c3=O)nc2c1	-2.7	i	i	3.55µM*	7.5%	i
COc1ccc(C(=O)C(C)OC(=O)c2ccc(C(C)=O)s2)cc1 (stereo not given)	2.2	.	.	.	.	.
Cc1ccc(Cc2c(-c3ccco3)nc3c4ccccc4ccn23)cc1	-2.6	i	-20.1%	12.6µM*	0.0%	i
Cc1cc(Br)c2nc(-c3ccccc3)c(Cc3cccc(Cl)c3)n2c1	2.2	?	i	-6.6%	11.2µM*	i
CCc1ccccc1N1CSC2=C(C#N)C(c3cc(OC)c(OC)cc3OC)CC(=O)N2C1 (stereo not given)	6.7	?	1.58µM*	-5.6%	0.0316µM*	i
Cc1ccc(OCC(=O)Nc2cccc(-c3nc4cc(C)ccc4o3)c2)cc1	4.3	.	.	.	.	.
